# Assay outcomes from PubChem BioAssay.
# IL1B secr inh – blocks inflammasome-driven IL-1 beta release. THP-1 LPS/ATP IL-1B secretion, AlphaLISA, 16 h; stronger effect = lower value. activity change, % at 57.5 µM. actives 4.7% (n = 360,000); in the data active = activity change below about -50%; inconclusive = mostly about -30% to -49%
#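 Secreted IL-1B measured by AlphaLISA bead assay after 16 h compound exposure of THP-1 cells; compounds (final up to 57.5 uM) added 1 h before LPS (250 ng/mL) and ATP (1.25 mM) stimulation; lower signal means less secretion.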
# DT40 TDP1 CPT – DT40-hTDP1 cell growth loss with CPT. actives 12% (n = 420,000). AID 686979. Potency, µM (titrated, usually from 46.2 µM), for the others: at the highest dose activity change, negative = growth inhibition, actives largely listed as inhibitors. chicken DT40 Tdp1-/-;hTDP1 cells + 20 nM CPT, ATP luminescence, 48 h; note: potency is the fitted concentration of half-maximal effect; nearly all actives have a fitted effect of over 55% in size
#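 Chicken DT40 Tdp1-/- cells stably complemented with human TDP1 were seeded at 400 cells/well in medium containing 20 nM camptothecin, exposed to pin-transferred compounds, and grown at 37 °C for at least 48 hr. Viability was read as ATP luminescence.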
# ELG1 DNA repair – inhibitors of ELG1-dependent DNA repair in HEK293T cells. HEK293T ELG1-luciferase reporter, luminescence, 16 h; DNA damage induced by 5-fluorouridine. actives 2.3% (n = 330,000). Potency, µM (doses to about 46.1 µM), for the others: top-dose activity change, negative = inhibition, hits mostly inhibitors; note: potency is the fitted concentration of half-maximal effect; nearly all actives have a fitted effect of over 55% in size
#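 In this reporter screen, reduction of luminescence relative to DMSO vehicle indicated activity. Compounds and 5-fluorouridine were added together to 2,000 cells per well, incubated for 16 hr at 37 °C, then developed with ONE-Glo.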
# TDP1 inh – blocks human tyrosyl-DNA phosphodiesterase 1; recombinant TDP1, AlphaScreen DNA substrate cleavage; actives 0.28% (n = 350,000); Potency, µM (highest dose often 130 µM), for inactives: at the top dose activity change, negative = inhibition, most hits filed as inhibitors; AID 485290; Q9NUW8; note: potency is the fitted concentration of half-maximal effect; nearly all actives have a fitted effect of over 40% in size
#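 Recombinant E. coli-expressed Tdp1 (1 nM) preincubated with compound 15 min at RT, then 5'-biotin/3'-phosphotyrosine-FITC DNA substrate (15 nM) added for 5 min. AlphaScreen beads (10 ug/ml) added, 10 min RT; tyrosine-FITC cleavage read as signal loss.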
# Giardia killer – Giardia lamblia killing; actives 0.15% (n = 340,000); AID 540267; activity change, % at 7.66 µM, hits read low; Giardia lamblia trophozoite viability; in the data active = activity change below about -80%; inconclusive = between about -30% and that limit;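 note: parasites exposed to compound for two days anaerobically before the ATP read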
#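 Media and compound were dispensed first, then trophozoites at 100 cells/well; plates sat 48 hrs at 37 deg C without oxygen before ATP luminescence reagent was added and read after 15-30 min at room temperature.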
# TDP1 cell noCPT – qHTS for Inhibitors of human tyrosyl-DNA phosphodiesterase 1 (TDP1): qHTS in cells in absence of CPT. DT40 Tdp1-/- hTDP1 cells, no CPT, ATP luminescence, 48 h. Potency, µM (highest dose often 46.2 µM), for inactives: at the highest dose activity change, negative = growth inhibition, actives largely listed as inhibitors. actives 15% (n = 420,000). AID 686978, 2013; note: potency is the fitted concentration of half-maximal effect; nearly all actives have a fitted effect of over 55% in size
#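 Cells were dispensed at 400 per well, compounds added by pin tool, plates incubated ≥48 hr at 37 °C, then CellTiter-Glo added for 30 min at room temperature before luminescence reading. Line: DT40 Tdp1-/- complemented with hTDP1; camptothecin omitted.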
# ELG1 FLuc counter – luciferase inhibition in cell-free luciferin readout for ELG1 hits; shares compounds with ELG1 DNA repair; cell-free firefly luciferase luminescence counter-screen, ViewLux; Potency, µM (highest dose often 46.1 µM), for inactives: top-dose activity change, negative = inhibition, actives largely listed as inhibitors; AID 624247; actives 3% (n = 350); note: potency is the fitted concentration of half-maximal effect
# ELG1 Luc conf – human ELG1 repair inhibition, luciferase-tagged ELG1 confirmation; AID 624248; Potency, µM (highest dose often 46.1 µM), for the others: at the top dose activity change, negative = inhibition, usual class: inhibitors; shares compounds with ELG1 DNA repair; HEK293T ELG1-luciferase levels, luminescence; cells co-treated with 5-fluorouridine; actives 68% (n = 670); note: potency is the fitted concentration of half-maximal effect; nearly all actives have a fitted effect of over 55% in size
# Target sequence (Q96QE3 whole entry, looked up): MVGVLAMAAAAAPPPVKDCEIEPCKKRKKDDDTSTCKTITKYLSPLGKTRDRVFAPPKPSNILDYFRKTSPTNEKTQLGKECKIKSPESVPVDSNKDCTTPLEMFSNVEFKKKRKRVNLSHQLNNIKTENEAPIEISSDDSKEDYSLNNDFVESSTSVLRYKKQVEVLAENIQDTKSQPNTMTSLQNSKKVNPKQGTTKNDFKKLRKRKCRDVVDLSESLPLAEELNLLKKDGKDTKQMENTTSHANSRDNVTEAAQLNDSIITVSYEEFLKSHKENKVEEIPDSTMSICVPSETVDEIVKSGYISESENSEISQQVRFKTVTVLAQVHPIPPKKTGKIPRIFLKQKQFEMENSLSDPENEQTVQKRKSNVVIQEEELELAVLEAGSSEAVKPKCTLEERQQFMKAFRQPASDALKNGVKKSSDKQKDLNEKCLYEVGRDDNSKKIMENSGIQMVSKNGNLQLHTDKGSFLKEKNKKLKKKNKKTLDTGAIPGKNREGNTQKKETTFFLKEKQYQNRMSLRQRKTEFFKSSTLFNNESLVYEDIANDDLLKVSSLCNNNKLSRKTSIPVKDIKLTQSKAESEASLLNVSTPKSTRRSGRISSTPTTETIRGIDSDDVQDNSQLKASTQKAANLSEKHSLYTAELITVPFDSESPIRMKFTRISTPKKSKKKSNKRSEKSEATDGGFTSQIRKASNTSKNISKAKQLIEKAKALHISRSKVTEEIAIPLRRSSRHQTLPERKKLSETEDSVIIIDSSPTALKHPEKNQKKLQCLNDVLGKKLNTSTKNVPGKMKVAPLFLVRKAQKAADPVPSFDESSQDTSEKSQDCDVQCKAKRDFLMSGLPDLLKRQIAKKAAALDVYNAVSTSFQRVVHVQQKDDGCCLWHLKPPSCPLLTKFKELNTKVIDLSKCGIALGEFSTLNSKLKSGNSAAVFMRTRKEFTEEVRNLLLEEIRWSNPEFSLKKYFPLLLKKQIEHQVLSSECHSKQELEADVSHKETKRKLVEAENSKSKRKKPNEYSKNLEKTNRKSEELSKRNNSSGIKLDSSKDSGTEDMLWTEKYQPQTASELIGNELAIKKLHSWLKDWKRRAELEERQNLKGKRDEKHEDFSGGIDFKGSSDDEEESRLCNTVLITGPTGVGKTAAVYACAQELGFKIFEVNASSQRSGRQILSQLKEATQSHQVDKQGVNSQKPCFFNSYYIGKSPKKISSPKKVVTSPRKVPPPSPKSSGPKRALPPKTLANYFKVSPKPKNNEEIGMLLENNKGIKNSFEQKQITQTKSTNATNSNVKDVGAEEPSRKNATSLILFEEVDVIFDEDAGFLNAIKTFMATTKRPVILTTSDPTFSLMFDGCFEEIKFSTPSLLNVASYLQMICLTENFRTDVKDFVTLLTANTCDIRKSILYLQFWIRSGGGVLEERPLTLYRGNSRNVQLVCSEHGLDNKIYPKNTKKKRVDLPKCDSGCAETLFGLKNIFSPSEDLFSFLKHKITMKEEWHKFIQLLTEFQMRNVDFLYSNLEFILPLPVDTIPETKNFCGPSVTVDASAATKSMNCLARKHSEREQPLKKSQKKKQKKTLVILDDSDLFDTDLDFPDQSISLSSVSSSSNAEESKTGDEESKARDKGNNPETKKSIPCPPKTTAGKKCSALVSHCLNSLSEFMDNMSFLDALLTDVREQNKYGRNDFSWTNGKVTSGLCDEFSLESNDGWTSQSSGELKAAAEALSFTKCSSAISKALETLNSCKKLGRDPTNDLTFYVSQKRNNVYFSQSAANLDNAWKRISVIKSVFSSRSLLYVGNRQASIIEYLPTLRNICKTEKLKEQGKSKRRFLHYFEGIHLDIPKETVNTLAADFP
# ELG1-Luc MMS – MMS-stimulated human ELG1 repair inhibition, confirmed | shares compounds with ELG1 DNA repair | HEK293T luciferase-tagged ELG1 level, MMS stimulated | Potency, µM (series often up to 46.1 µM), for the others: top-dose activity change, negative = inhibition, actives largely listed as inhibitors | actives 53% (n = 670) | AID 624249; note: potency is the fitted concentration of half-maximal effect; nearly all actives have a fitted effect of over 60% in size
# ELG1 5FU viab – confirmation of ELG1 repair inhibitors: viability with 5FU. cell viability with 5-FU, ELG1-dependent repair. Potency, µM (highest dose often 46.1 µM), inactives show at the highest dose activity change, negative = viability loss, most hits filed as cytotoxic. 670 tested, under 10 active. shares compounds with ELG1 DNA repair;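 note: ELG1-luc HEK293T cells cotreated with 5-fluorouridine at 10 µM final; potency is the fitted concentration of half-maximal effect; viability measured 16 h after compound addition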
# ELG1 MMS viab – confirmation of ELG1 repair inhibitors: viability with MMS | Cell viability with MMS, ELG1-dependent DNA repair | Potency, µM (doses to about 46.1 µM), inactives show at the highest dose activity change, negative = viability loss, hits mostly cytotoxic | shares compounds with ELG1 DNA repair | actives 33% (n = 670);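 note: ELG1-luc HEK293T cells co-treated with 10 µM MMS; potency is the fitted concentration of half-maximal effect; viability read 16 h after compound addition; nearly all actives have a fitted effect of over 60% in size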
# Cell viab unstim – counter-screen for ELG1 repair inhibitors: unstimulated cell viability; cell viability counter-screen, unstimulated, luminescence; actives 8% (n = 900); shares compounds with ELG1 DNA repair; Potency, µM (highest dose often 45.9 µM), inactives show at the top dose activity change, negative = loss of viability, most hits filed as cytotoxic;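 note: potency is the fitted concentration of half-maximal effect; compound exposure lasted 16 hours before reading; nearly all actives have a fitted effect of over 55% in size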
# FLuc biochem – firefly luciferase inhibition counter-screen. shares compounds with ELG1 DNA repair. purified firefly luciferase, luminescence counter-screen. Potency, µM (series often up to 57.5 µM), inactives show top-dose activity, negative = inhibition, most hits filed as inhibitors. actives 10% (n = 350); note: potency is the fitted concentration of half-maximal effect
# An asterisk follows results filed as active; u = inconclusive; x = no result shown; [ ] = another dose, or the depositor's remark. Shown are actives, neighbours in structure and some others; about 19% of the full set was active somewhere. Unless noted, calls come from the whole dose curve; as a rule, active = well fitted curve in the direction sought with a large enough effect; inconclusive = small, poorly fitted or top-dose-only effect, or another doubt; inactive = no such curve, though single readings can be large; an effect the other way counts as inactive or inconclusive. % is set by controls: 0 for no effect and ±100 for the full control effect.
SMILES,IL1B secr inh,DT40 TDP1 CPT,ELG1 DNA repair,TDP1 inh,Giardia killer,TDP1 cell noCPT,ELG1 FLuc counter,ELG1 Luc conf,ELG1-Luc MMS,ELG1 5FU viab,ELG1 MMS viab,Cell viab unstim,FLuc biochem
CC12Cc3cnoc3C=C1CCC1C2CCC2(C)C1CCC2(C)O (stereo not given),-50.2*,u,x,x,-11.9,u,x,x,x,x,x,x,x
COc1ccc(C=C2C(=O)NC(=S)NC2=O)cc1,0.0,u,x,x,1.5,u,x,x,x,x,x,x,x
O=C(Nc1ccc(Cl)cc1)N1CC2CC(C1)c1cccc(=O)n1C2 (stereo not given),-1.0,-2.6%,u,0.2%,8.0,-25.1%,x,x,x,x,x,x,x
COc1ccc(Cl)cc1NC(=O)C1CCN(c2nnc(C)c3c(C)n(-c4ccccc4)nc23)CC1,x,18.4µM*,x,2.8%,x,14.6µM*,x,x,x,x,x,x,x
CC1OC(O[C@@H]2C(O)CC(O[C@@H]3C(O)C[C@@H](OC4CC[C@]5(C)[C@H](CC[C@H]6[C@@H]5CC[C@]5(C)C(C7=CC(=O)OC7)C(O)C[C@@]65O)C4)OC3C)OC2C)CC(O)C1O (stereo not given in full),x,0.3%,x,13.6%[56.1 µM],x,-14.0%,x,0.56µM*,0.315µM*,u,0.499µM*,0.199µM*,x
ClC1=C(Cl)C(Cl)(C2(Cl)C(Cl)=C(Cl)C(Cl)=C2Cl)C(Cl)=C1Cl,x,x,x,-6.2%,x,x,x,x,x,x,x,x,x
Cc1cccc2sc(NC(=O)c3cccn(Cc4ccccc4)c3=O)nc12,x,u,x,2.6%,x,13µM*,x,x,x,x,x,x,x
ClCCN1CCN(c2ccnc3cc(Cl)ccc23)CC1,-50.1*,13µM*,7.5%,x,-3.1,14.6µM*,x,x,x,x,x,x,x
CC[C@H]1[C@@H]2C[C@H]3[C@@H]4N(C)c5ccccc5[C@]45C[C@@H](C2[C@H]5O)N3[C@@H]1O (stereo not given in full),x,u,x,x,x,-25.9%[21.1 µM],x,x,x,x,x,x,x
CCCCN=C[C@]12CCC(O)CC1(O)CCC1[C@@H]2CC[C@]2(C)[C@H](C3C=CC(=O)O3)CCC12O (stereo not given in full),-76.5*,u,1.03µM*,x,-19.5,16.4µM*,u,1.58µM*,0.889µM*,u,1.99µM*,0.629µM*,-3.0%
CCOc1cccc(=NC2CCCCC2)c2c(C)n(C)c(C)c12,-97.3*,4.11µM*,4.61µM*,x,-14.0,2.59µM*,x,u,7.91µM*,u,7.91µM*,u,x
C=C(C)C1CNC(C(=O)O)C1CC(=O)O (stereo not given),x,-0.8%,x,8.5%[56.1 µM],x,1.1%,x,x,x,x,x,x,x
Cc1cc(/C=C2\C(=O)NC(=O)N(c3ccccc3F)C2=O)c(C)n1-c1cc(C(=O)O)cc(C(=O)O)c1,-18.5,3.2%,0.0%,x,-7.3,-0.8%,x,x,x,x,x,x,x
C=C(C)[C@@]12OC3(c4ccccc4)O[C@@H]1[C@@H]1[C@@H]4O[C@]4(CO)[C@@H](O)[C@]4(O)C(=O)C(C)=C[C@H]4[C@@]1(O3)[C@H](C)[C@H]2OC(=O)/C=C/C=C/c1ccccc1,x,x,x,15.4%,x,x,72.5%,x,x,x,x,u,-0.5%
Cc1ccc(OP(=O)(Oc2ccc(C)cc2)Oc2ccc(C)cc2)cc1,x,x,x,-10.4%,x,x,x,x,x,x,x,x,x
Cn1ccc2c(-c3ccc(F)nc3)cc3c(c21)C1CCC3C1 (stereo not given),41.1,u,x,x,x,u,x,x,x,x,x,x,x
COc1cc2c(cc1OC)[C@@H]1C(=O)c3ccc4c(c3OC1CO2)CC(C(C)C)O4 (stereo not given in full),x,0.0651µM*,x,19.2%[56.1 µM],x,0.082µM*,u,25µM*,0.0445µM*,-21.7%,0.0397µM*,u,-4.3%
CCCCn1nnnc1C(CCSC)N1CCC2(CC1)C(=O)NCN2c1ccccc1 (stereo not given),-21.2,23.1µM*,x,x,x,u,x,x,x,x,x,x,x
